Among the data in PubChem BioAssay (NCI) are growth values, retold here.

This is part of a sample that, as a whole, favours compounds with a hit. Of some 83,000 tested, about 20% had one in any assay.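 96-well plates, one dose, 48 hours. Percent growth reported; active if below 10.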 A number with no mark means an inactive call. The source made the active and inactive calls.

Some test systems named below: DU-145 prostate; K-562 leukemia; MALME-3M melanoma; MDA-MB-231 breast; RXF 393 renal; SF-268 CNS; SF-295 CNS; SF-539 CNS; UACC-257 melanoma; M14 melanoma; HT29 colon; SNB-75 CNS; SNB-19 CNS; U251 CNS; SK-MEL-5 melanoma; UACC-62 melanoma; LOX IMVI melanoma; SK-MEL-28 melanoma; PC-3 prostate; HCT-15 colon.
Holding throughout (test): NCI-60 one-dose screen, 48 h (100 = growth as untreated, 0 = no growth, -100 = all killed)
Holding throughout (settings): 10 µM

Regarding `O=C1NN(c2ccccc2)C(c2cccnc2)=N/C1=C\c1cccnc1`, the growth in the experiment on DU-145 prostate was 93.1%; in the experiment with K-562 leukemia, 102%; with MALME-3M melanoma it was 105%; in the experiment with MDA-MB-231 breast it was 92.6%; in the experiment on RXF 393 renal, 99.5%; in the experiment on SF-268 CNS, 89.4%. Moreover, the growth is 95.1% with SF-295 CNS; 102% in the experiment with SF-539 CNS; 105% in the experiment on UACC-257 melanoma; 91.7% with M14 melanoma; 97.2% in the experiment with HT29 colon; 79.6% in the experiment on SNB-75 CNS. Besides, the growth is 92.7% with SNB-19 CNS; 102% in the experiment with U251 CNS; 91.8% with SK-MEL-5 melanoma; 86.1% in the experiment with UACC-62 melanoma; 82.9% in the experiment with LOX IMVI melanoma; 116% in the experiment with SK-MEL-28 melanoma.

Regarding `Cc1[nH]nc2c(=S)[nH]c(=O)[nH]c12`, the growth in the experiment with DU-145 prostate was 106%; in the experiment with K-562 leukemia, 105%; in the experiment with MALME-3M melanoma, 88.2%; in the experiment on MDA-MB-231 breast, 104%; with RXF 393 renal, 107%; in the experiment with SF-268 CNS, 104%. For the same compound, the growth with SF-295 CNS was 91%; in the experiment with SF-539 CNS, 101%; in the experiment with UACC-257 melanoma it was 90%; in the experiment with M14 melanoma it was 100%; in the experiment on HT29 colon, 108%; with SNB-75 CNS it was 89.7%. The growth with SNB-19 CNS is 101%; in the experiment with U251 CNS, 100%; with PC-3 prostate, 97.1%; in the experiment with SK-MEL-5 melanoma it was 94.4%; in the experiment with UACC-62 melanoma, 88.5%; with LOX IMVI melanoma, 99.9%. Also, the growth with SK-MEL-28 melanoma was 102%.

Take `O=c1oc2c3ccc4cnccc4c3[nH]c2c2ccccc12`: the growth in the experiment with DU-145 prostate is 16.9%; in the experiment on K-562 leukemia, 21.1%; with MALME-3M melanoma, -80.8% (active); with MDA-MB-231 breast, 68.2%; with SF-268 CNS it was 23%; with SF-295 CNS, 75.6%. The growth in the experiment on SF-539 CNS was -72.1% (active); with UACC-257 melanoma it was 1.25% (active); with M14 melanoma, 67.3%; in the experiment with HCT-15 colon, 80.9%; in the experiment with HT29 colon, -19.7% (active); in the experiment with SNB-75 CNS, 14.1%. Also, the growth in the experiment on SNB-19 CNS is 14.6%; with U251 CNS it was -35% (active); in the experiment on SK-MEL-5 melanoma it was 28.3%; with UACC-62 melanoma it was 73.2%; in the experiment on LOX IMVI melanoma it was 13.5%; in the experiment with SK-MEL-28 melanoma, 5.14% (active).

For `CC1=CC2OC34COC3CC(OC(=O)C(F)(F)F)C4(C)C2(C)CC1` (stereo not given), the growth with DU-145 prostate is 108%; in the experiment with K-562 leukemia, 120%; in the experiment on MALME-3M melanoma, 109%; in the experiment on MDA-MB-231 breast, 101%; in the experiment on RXF 393 renal, 93.9%; in the experiment with SF-268 CNS, 103%. Besides, the growth in the experiment with SF-295 CNS was 100%; in the experiment with SF-539 CNS, 98.4%; with UACC-257 melanoma, 103%; in the experiment with M14 melanoma, 96%; in the experiment with HT29 colon, 104%; in the experiment on SNB-75 CNS it was 86%. Moreover, the growth is 94.5% in the experiment with SNB-19 CNS; 101% with U251 CNS; 100% in the experiment on PC-3 prostate; 97.4% in the experiment with SK-MEL-5 melanoma; 101% with UACC-62 melanoma; 97.1% in the experiment on LOX IMVI melanoma. Moreover, the growth in the experiment on SK-MEL-28 melanoma is 101%.

As for `COc1cc(-c2nc3ccc(C)cc3[nH]2)ccc1OCc1nnc(-c2ccc(CC(C)C)cc2)o1`, the growth is 101% in the experiment on DU-145 prostate; 46% in the experiment with K-562 leukemia; 98% in the experiment with MALME-3M melanoma; 88.9% with MDA-MB-231 breast; 71.3% with RXF 393 renal; 105% in the experiment with SF-268 CNS. Moreover, the growth is 96.3% with SF-295 CNS; 91.7% in the experiment with SF-539 CNS; 96.8% in the experiment with UACC-257 melanoma; 104% in the experiment on M14 melanoma; 73.3% with HT29 colon; 83.9% in the experiment on SNB-75 CNS. Also, the growth in the experiment with SNB-19 CNS is 94.6%; with U251 CNS, 75.6%; in the experiment with PC-3 prostate it was 88.1%; with SK-MEL-5 melanoma, 85.7%; in the experiment on UACC-62 melanoma, 90.3%; in the experiment on LOX IMVI melanoma it was 103%. The growth in the experiment on SK-MEL-28 melanoma is 87.8%.

Take `O=C1/C(=C/c2ccc(O)cc2)Oc2ccc(Cl)cc21`: the growth in the experiment with DU-145 prostate was 114%; with K-562 leukemia it was 96%; in the experiment on MALME-3M melanoma, 82.4%; in the experiment with MDA-MB-231 breast it was 60.1%; with RXF 393 renal, 65.6%; in the experiment with SF-268 CNS it was 93%. The growth was 89.9% in the experiment on SF-295 CNS; 66.7% with SF-539 CNS; 79% with UACC-257 melanoma; 93.9% in the experiment on M14 melanoma; 155% with HT29 colon; 82.8% in the experiment with SNB-75 CNS. For the same compound, the growth with SNB-19 CNS was 85.1%; in the experiment with U251 CNS it was 89.9%; in the experiment on PC-3 prostate, 95.1%; in the experiment with SK-MEL-5 melanoma, 74.8%; in the experiment on UACC-62 melanoma, 82.5%; with LOX IMVI melanoma, 82.3%. Further, the growth with SK-MEL-28 melanoma is 142%.

Consider `COc1ccc(-c2ccc(-c3ccc(C(=N)N)c(F)c3)s2)cc1`, for which the growth in the experiment on DU-145 prostate was -97.8% (active); with K-562 leukemia, -70.2% (active); in the experiment with MALME-3M melanoma, -62% (active); with MDA-MB-231 breast it was -89% (active); with RXF 393 renal, -80.4% (active); in the experiment with SF-268 CNS, -89.8% (active). Further, the growth in the experiment on SF-295 CNS was -87.5% (active); in the experiment on SF-539 CNS, -93.7% (active); in the experiment on UACC-257 melanoma it was -87.1% (active); in the experiment with M14 melanoma, -83.5% (active); with HT29 colon it was -90% (active); in the experiment on SNB-75 CNS, -98.9% (active). Further, the growth with SNB-19 CNS is -89.6% (active); in the experiment on U251 CNS, -95.1% (active); in the experiment on PC-3 prostate, -88.6% (active); in the experiment with SK-MEL-5 melanoma it was -93.9% (active); with UACC-62 melanoma, -88.9% (active); with LOX IMVI melanoma, -84.3% (active). Besides, the growth with SK-MEL-28 melanoma was -91.5% (active).

In the case of `COc1ccc(C2C=C(c3ccc(Cl)c(Cl)c3)N=C3SC(C)=CN32)cc1OC` (stereo not given), the growth in the experiment on DU-145 prostate was 83.6%; in the experiment with K-562 leukemia it was 59.5%; in the experiment with MALME-3M melanoma, 87.3%; in the experiment with MDA-MB-231 breast, 46.1%; in the experiment on RXF 393 renal, 66.4%; with SF-268 CNS it was 63.2%. The growth was 42.5% with SF-295 CNS; 90.7% with SF-539 CNS; 79.7% in the experiment with UACC-257 melanoma; 71% in the experiment on M14 melanoma; 62.9% with HT29 colon; 83.4% in the experiment on SNB-75 CNS. Besides, the growth in the experiment on SNB-19 CNS is 79.4%; in the experiment on U251 CNS, 69.2%; with PC-3 prostate, 35.6%; in the experiment on SK-MEL-5 melanoma, 85.1%; with UACC-62 melanoma it was 82.9%; in the experiment on LOX IMVI melanoma, 56.2%. Moreover, the growth in the experiment on SK-MEL-28 melanoma was 62.4%.
